# Data: article PMC4336329 (PLoS ONE, 2015)
# The whole screen tested about 310,000 compounds, of which about 14,000 (4.5%) showed an effect of 50% or more. The effect is printed as a negative number. The list comes from a sample in which strong results are over-represented; it also holds similar structures and randomly drawn compounds.
# Target: human ether-à-go-go-related gene (hERG) potassium channel (human, UniProt Q12809)
# Assay: primary screen, population patch clamp on CHO cells stably expressing hERG; higher = less effect of the substance
# 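Also: peak tail current of the secondary pulse compared with the same well before compound.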
# Chain of human ether-à-go-go-related gene (hERG) potassium channel (Q12809 whole entry, looked up): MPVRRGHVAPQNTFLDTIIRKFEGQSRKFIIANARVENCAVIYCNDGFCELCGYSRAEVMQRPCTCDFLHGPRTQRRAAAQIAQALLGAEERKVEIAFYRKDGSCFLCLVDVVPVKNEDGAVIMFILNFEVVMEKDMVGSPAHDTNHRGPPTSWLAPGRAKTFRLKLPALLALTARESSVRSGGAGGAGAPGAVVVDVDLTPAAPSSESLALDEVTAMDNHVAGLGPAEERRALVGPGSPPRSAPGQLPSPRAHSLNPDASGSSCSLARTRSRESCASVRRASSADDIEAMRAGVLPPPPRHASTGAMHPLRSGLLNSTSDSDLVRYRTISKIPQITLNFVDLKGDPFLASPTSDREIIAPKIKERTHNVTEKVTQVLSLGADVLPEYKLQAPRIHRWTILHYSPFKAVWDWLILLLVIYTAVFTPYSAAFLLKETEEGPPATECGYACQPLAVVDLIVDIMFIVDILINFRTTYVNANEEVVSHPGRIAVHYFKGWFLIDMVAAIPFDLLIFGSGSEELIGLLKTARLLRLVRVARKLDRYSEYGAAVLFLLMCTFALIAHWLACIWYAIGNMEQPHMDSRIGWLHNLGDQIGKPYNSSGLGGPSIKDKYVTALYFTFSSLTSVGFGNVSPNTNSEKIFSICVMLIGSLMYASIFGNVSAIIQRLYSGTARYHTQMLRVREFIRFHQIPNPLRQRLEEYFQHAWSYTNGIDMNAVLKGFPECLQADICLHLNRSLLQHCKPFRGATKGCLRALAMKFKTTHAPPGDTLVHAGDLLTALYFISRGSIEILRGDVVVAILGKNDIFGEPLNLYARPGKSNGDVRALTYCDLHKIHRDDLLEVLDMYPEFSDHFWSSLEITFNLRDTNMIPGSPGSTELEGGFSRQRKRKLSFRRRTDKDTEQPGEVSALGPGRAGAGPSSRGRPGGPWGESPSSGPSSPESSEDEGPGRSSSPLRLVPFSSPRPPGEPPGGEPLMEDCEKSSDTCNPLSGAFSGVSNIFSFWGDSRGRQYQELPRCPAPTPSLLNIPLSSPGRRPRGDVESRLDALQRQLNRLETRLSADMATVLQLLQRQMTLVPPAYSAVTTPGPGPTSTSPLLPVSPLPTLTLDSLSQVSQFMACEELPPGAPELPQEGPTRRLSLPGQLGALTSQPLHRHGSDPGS
row,SMILES,"hERG current change (%, negative = inhibition) at 10uM"
1,CCn1c(SCC(=O)NCCc2ccc(F)cc2)nnc1-c1cccs1,-61.9%
2,CCOc1ccccc1-c1nnc(SCC(=O)NC2(C#N)CCCC2)o1,-19.2%
3,C=CCNc1nc(N2CCCC2)nc2ccccc12,-78.3%
4,Fc1ccc(C(c2nnnn2Cc2ccccc2)N2CCSCC2)cc1 (stereo not shown),-2.85%
5,COc1cccc(C(=O)N2CCC3(CC2)OCCO3)c1,20.3%
6,CCOC(=O)CC(NCc1ccc(OC)c(OCC)c1)c1ccc(C)cc1.Cl (stereo not shown),-39%
7,CCC1CCCN1Cn1cnc2c([nH]c3ccc(Cl)cc32)c1=O (stereo not shown),-71.5%
8,Clc1ccc(CSc2nnc(-c3ccncc3)o2)cc1,-11.5%
9,COc1ccc(N2CCC(CNC(=S)Nc3c(C)cccc3C)C2)cc1 (stereo not shown),-4.72%
10,COc1c(C)cc(C(=O)C2CCCN(S(=O)(=O)c3c(C)noc3C)C2)cc1C (stereo not shown),-2.78%
11,COCCN1C(=O)C(=O)/C(=C(/O)c2ccc(S(=O)(=O)N3CCOCC3)cc2)C1c1ccc(O)cc1 (stereo not shown),3.78%
12,CC(C)CCNc1nc(N2CCCC2)c2c(c1C#N)CCN(C)C2,-58.5%
13,COc1cc(/C=C/C(=O)O)cc(S(=O)(=O)Nc2ccc3nc(C)sc3c2)c1OC,26.5%
14,CCn1c(SCC(=O)N=Nc2c(O)[nH]c3ccccc23)nc2ccccc21,-11.9%
15,O=C(/C=C/c1ccc(-c2ccccc2[N+](=O)[O-])o1)c1ccccc1,18.4%
16,Cc1ccc(Cl)cc1NC(=O)CCC(=O)NCc1ccco1,7.15%
17,Cc1nn(Cc2ccccc2)c(=O)n1N(C)c1ncc(C(F)(F)F)cc1Cl,-7.74%
18,O=C(CCS(=O)(=O)c1ccccc1)Nc1nc2c(s1)CCCC2,0.42%
19,CCCn1c2ccccc2c2cnn(CC(=O)NCCN(C)C)c(=O)c21,-60.1%
20,COc1ccc(C)cc1S(=O)(=O)N(C)CC(=O)N1CCCC1,13.2%
21,Cl.c1ccc2c(NCC3CCCO3)nc(N3CCCCC3)nc2c1 (stereo not shown),-72.9%
22,Cc1cccn2c(=O)c3cc(C(=O)NCCc4ccccc4)sc3nc12,-6.84%
23,O=C(CCNC(=O)c1ccco1)Nc1ccc(OC(F)F)cc1,-23.8%

row,SMILES,"hERG current change (%, negative = inhibition) at 10uM"
1,CNc1c([N+](=O)[O-])cnn1-c1ccc(C)cc1,-2.24%
2,COC(=O)c1cc(NS(=O)(=O)c2cccc(Cl)c2)ccc1N1CCOCC1,2.66%
3,Cc1ccccc1NC(=O)c1cccc2nc3ccccc3nc12,13.8%
4,COc1ccc(C(=O)/C=C/Nc2c(C)n(C)n(-c3ccccc3)c2=O)c(OC)c1,0.857%
5,CC(C)Oc1cccc(C(=O)NC(=S)Nc2ccc3c4c(cccc24)CC3)c1,14.9%
6,CCOC(=O)C1=CN(CC2CCCO2)C=C(C(=O)OCC)C1c1ccccc1C(F)(F)F (stereo not shown),-64.7%
7,COc1cc(CN2CCC(n3nccc3NC(=O)C3CC3)CC2)cc(OC)c1,-66.3%
8,CS(=O)(=O)c1cccc(C(=O)NCc2ccccc2)c1,-0.394%
9,NC(=O)c1c(NC(=O)CSc2nc3c(c(C(F)(F)F)n2)CCc2ccccc2-3)sc2c1CCCC2,-1.81%
10,Cc1nc2ccccc2c(=O)n1-c1ccc(Cl)cc1Cl,-0.324%
11,COc1ccc(OCC(=O)NCCS(=O)(=O)N2CCN(c3ccc(F)cc3)CC2)cc1,-8.69%
12,CN(CCO)c1nc(N)c2c(N)nc3c(c2c1C#N)CC(=O)N3Cc1cccs1,-29.6%
13,CCOC(CC(=O)NNC(=O)c1c(-c2ccccc2Cl)noc1C)OCC,17.7%
14,O=c1cc(NS(=O)(=O)c2ccccc2)nc(SCc2ccccc2Cl)[nH]1,6.99%
15,CCOc1ccccc1NC(=O)N1CCCC(c2nc(-c3ccc(C)o3)no2)C1 (stereo not shown),-52.5%
16,CC1=C(C(=O)OCc2ccccc2)C(c2ccccc2-c2ccccc2)NC(=O)N1CCCCCC(=O)O (stereo not shown),-63.1%
17,O=C(NC1CCN(Cc2ccccc2Cl)CC1)c1ccccc1,-65.2%
18,O=C(Nc1cc(S(=O)(=O)N2CCCCC2)ccc1Oc1ccccc1)C1=COCCO1,-10.6%
19,CCOC(=O)C1CCCC(NS(=O)(=O)c2ccc(NC(C)=O)cc2)C1 (stereo not shown),-2.41%
20,Nc1n[nH]c(N)c1N=Nc1ccccc1,16.7%
21,OCCCNc1ncnc2sc(-c3ccccc3)cc12,3.23%
22,O=C(CCc1ccccc1)Nc1nccs1,14.9%
23,Cc1cc(NC(=O)C2CCCN2C(=O)Nc2c(C)cccc2C)ccc1-n1cnnn1 (stereo not shown),-10.9%
